# Results published in PubChem BioAssay (NCI).
# About 83,000 compounds went through this panel and 20% of them were active in at least one assay; those are over-represented in the sample as a whole.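 Single-dose data. Exposure time 48 hours. Values below 10 considered active.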 Unmarked numbers belong to inactive results. The source made the active and inactive calls.
# Tested on: OVCAR-8 ovarian
# Assay: NCI-60 one-dose screen, 48 h (100 = growth as untreated, 0 = no growth, -100 = all killed)
# Settings: 10 µM unless noted
# Method: Growth inhibition of the OVCAR-8 human tumor cell line is measured as a screen for anti-cancer activity. Cells are grown in 96 well plates and exposed to the test compound for 48 hours. Compounds are tested at a single concentration, which is 10^-5 M for most compounds. The reported endpoint is percent growth (GI% or GIPRCNT), where numbers from 0 - 100% represent growth inhibition, and numbers from -100% - 0 represent cell death. For example, a value of 40 represents 60% growth inhibition. A value of 0 means no net growth occurred over the course of the experiment. A value of -40 indicates 40% of cells at the beginning of the experiment died by the end of the experiment. A value of -100 means all cells are dead at the end of the experiment.
# NCI-60 Human Tumor Cell Lines Screen was performed using the standard one-dose NCI protocol, which is described in more detail at https://dtp.cancer.gov/discovery_development/nci-60/default.htm.
# Compounds with GIPRCNT values below 10 were considered active. Activity score was based on GIPRCNT using the following formula: […]
# Score is 0 for GIPRCNT values of 100 or above, 50 for GIPRCNT values of 0, and 100 for GIPRCNT values of -100.
row,SMILES,growth
1,CC([C@H]1CCC2C3CCC4C[C@@H](NC=O)CC[C@]4(C)C3CC[C@@]21C)N(C)C (stereo not given in full),41.1%
2,O=c1cc(SCc2ccccc2)nc[nH]1,117%
3,NCCNc1nc2ccccc2c2c(=O)c3cc(F)ccc3sc12,79.2%
4,COc1ccc2c(c1)/C(=C/c1sc(=S)n(Cc3ccco3)c1O)C=N2,40.7%
5,CN1CCN(c2ccc(-c3ccc4ncc(C#N)c(Nc5ccc(F)c(Cl)c5)c4c3)cc2)CC1,47.9%
6,CSc1ncccc1C(=O)OCC(=O)Nc1oc(C)c2c(C)n[nH]c(=O)c12,98.6%
7,Oc1ccc(C#CCOc2ccccc2)cc1CNCCN(Cc1ccccn1)Cc1ccccn1,15.2%
8,COc1cccc2c(=O)c3c(sc12)c(NCCCN)nc1ccccc13,34.8%
9,N[C@@H](Cc1ccccc1)[C@@H](O)C(=O)NCc1ccc(F)cc1,104%
10,O=C(Nc1ccc(I)cc1F)c1cc(I)ccc1O,12.7%
11,O=C(CSc1nc2ccccc2[nH]1)Nc1cccc(Cl)c1,106%
12,O=C1/C(=C/c2ccc(F)cc2)Sc2c(Br)cccc21,64.9%
13,CCCCC[C@H](O)C/C=C1/C(=O)C=C[C@@H]1C/C=C\CCCC(=O)OC,13.8%
14,CC(=O)OC[C@H]1OC(Sc2sc(C(=O)c3ccc(C)cc3)c(N)c2-c2nc3ccccc3s2)[C@H](OC(C)=O)[C@@H](OC(C)=O)[C@@H]1OC(C)=O (stereo not given in full),58.7%
15,COc1ccc(-c2nnc(COc3ccc(Cl)cc3Cl)o2)cc1OC,20.1%
16,NC1=C(c2nn[nH]n2)C(c2ccccc2Cl)c2ccc3ccccc3c2O1 (stereo not given),86%
17,COc1cc2cc(Oc3ccc(NC(=O)Nc4cc(C(F)(F)F)cc(C(F)(F)F)c4)cc3)c(C)nc2cc1OCCN1CCOCC1,17.2%
18,NC[C@@H]1O[C@H](O[C@@H]2[C@@H](CO)OC(O[C@@H]3[C@@H](O)[C@H](N)C[C@H](N)[C@H]3OC3O[C@H](CN)[C@@H](O)[C@H](O)[C@H]3N)[C@@H]2O)[C@H](N)[C@@H](O)[C@@H]1O (stereo not given in full),98%
19,CN(C)CCS(=O)(=O)Nc1cc(-c2ccc3ncc(C#N)c(Nc4ccc(F)c(Cl)c4)c3c2)cnc1Cl,-10.8% (active)
20,O=C1CSC(c2c(Cl)cccc2Cl)N1c1nc(Cl)cc(=O)[nH]1 (stereo not given),107%

row,SMILES,growth
1,Oc1c(I)cc(I)cc1CNCCCN(Cc1ccccn1)Cc1ccccn1,-11.2% (active)
2,O=C(Nc1ccc(-c2nc(-c3cccc(OCCN4CCOCC4)c3)c(-c3ccnc(Br)c3)[nH]2)cc1)c1ccccc1,41.5%
3,O=c1ccc(N=Nc2ccccc2)ccc1Cl,38.9%
4,O=c1c2cc(F)ccc2sc2c(NCCCNCCO)nc3ccccc3c12,26%
5,Cc1cccc2c3c(sc12)C(c1ccc(F)cc1)C(C#N)=C(N)O3 (stereo not given),18.9%
6,NCCCNc1nc2ccccc2c2c(=O)c3cc(OC(F)(F)F)ccc3sc12,-0.0816% (active)
7,Cc1ccc(C(CC(=O)O)c2c(C)[nH][nH]c2=O)cc1 (stereo not given),101%
8,NC(=O)Nc1ccc2ncnc(Nc3ccc(Cl)cc3)c2c1,89.5%
9,NCCCNc1nc2ccccc2c2c(=O)c3cc(F)cc(F)c3sc12,69.7%
10,COc1ccc(-c2conc2-c2ccccc2)cc1,18.1%
11,COc1ccc(C(=O)N=Nc2c(O)n(C)c3ccccc23)cc1,95.6%
12,COc1ccc2c(c1)C(C)Cc1c(ncnc1-n1c(C)nc3ccccc31)N2C (stereo not given),38.8%
13,C=C1CC[C@@]2(C#N)[C@H]3[C@H](CC[C@@H]2C)[C@@H](C)C[C@@H](CC(C)(C)C#N)[C@H]13,49.1%
14,Cc1cccc(NC2=C(Cl)C(=O)c3nc(C)ccc3C2=O)c1,6.03% (active)
15,O=C(CCc1nnc(-c2c(Cl)cccc2Cl)o1)c1nc2ccccc2[nH]1,57.2%
16,CCOC(=O)c1c(C)oc2ncnc(N3CCN(C(=O)COc4ccc(C(C)(C)C)cc4)CC3)c12,81.5%
17,CCCCCCCCCCCCCCCCCCOc1ccc(CC(=O)OCC[N+]2(C)CCCCC2)cc1,96.9%
18,Fc1cc(-c2nnc3n2NC(=Nc2ccc(Cl)cc2)CS3)c(Cl)cc1Cl,94.9%
19,COc1c(B(O)O)cc(C)cc1-c1nc2ccc3[nH]ncc3c2c2c1CCCC2,53.3%
20,CCc1nnc(NC(=O)c2nnn(-c3ccccc3)c2-c2ccco2)s1,103%
